From PubChem BioAssay AID2685 (National Center for Advancing Translational Sciences (NCATS), 2010) come the findings set out here.

The campaign covered roughly 320,000 compounds. About 2,100 (0.66%) were called active. About 53% were inconclusive and are not listed. The call rests on the fitted dose curve; in most records, active means well fitted inhibition curve with a large enough effect in the signal ratio, with a control signal flat (not every such curve was filed as active); inconclusive means small, poorly fitted or top-dose-only effect, or effect the other way, or a change in a side signal; inactive means flat fitted curve, though single readings scatter; the % refers to the signal ratio. The list comes from a sample in which actives are over-represented; it also holds similar structures and randomly drawn compounds.
Potency means the concentration at half of the fitted maximal effect.

This experiment in a line: qHTS Assay for Lipid Storage Modulators in Drosophila S3 Cells.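 On cell number change: cells counted by Cell Tracker Red CMTPX staining in the red channel.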 On lipid storage change, negative = inhibition: on the % scale 0 is the no-effect control and ±100 the full control effect. The settings on record: BODIPY lipid droplet fluorescence, 18-24 h, cells fed with added oleic acid; cell number change: measured here: cell count max response; series mostly up to 46.1 µM; lipid storage change, negative = inhibition: at the top concentration. The gist of the method: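 Drosophila S3 cells got compounds at several concentrations plus oleic acid (400 uM solution). Laser-scanning cytometry with 488 nm excitation read lipid droplets at 500-530 nm and cells at 575-640 nm. Percent activity was relative to 20 uM Triacsin C.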
As to `O=C(O)c1cc([N+](=O)[O-])ccc1N1CCC(Cc2ccccc2)CC1`, the “lipid storage change, negative = inhibition” value was 9.81% (inactive) and the cell number change is 4.05%.
On to `CCOC(=O)C1CCN(Cc2nnc(-c3ccccc3C)o2)CC1`, for which the call was inactive and the cell number change was 14.7%.
On to `CCCCn1nc2cc(C(=O)NCc3ccc(OC)cc3)ccc2c1OCC`, for which the “lipid storage change, negative = inhibition” value is -10.4% (inactive) and the cell number change was -2.9%.
As to `CCN(CC)S(=O)(=O)c1ccc2oc(C(=O)NC3CC3)c(C)c2c1`, the outcome was inactive and the cell number change stood at -10.9%.
Turning to `Cc1cc(=O)oc2c3c(cc(OCC(=O)NCC(=O)O)c12)OC(C)(C)CC3`, the “lipid storage change, negative = inhibition” value was 7.78% (inactive) and the cell number change was determined as 13.8%.
On the same counts, the results for `C=CCNC(=S)NNC(=O)C(CC(C)C)CC(C)O` (stereo not drawn) are -5.62% (inactive) and 1.94%.
In the case of `CC(=O)c1ccccc1C(=O)N1CCCC(CNC(=O)c2ccccc2Cl)C1` (stereo not drawn), the outcome was inactive.
For the molecule `O=C(CN1C(=O)NC2(CCCCCCC2)C1=O)Nc1ccc(Cl)cc1`, the result was inactive and the cell number change was 27.1%.
Take `O=C1/C(=C\c2cccnc2)CCc2ccccc21`: the “lipid storage change, negative = inhibition” value is 5.43% (inactive) and the cell number change is -16.3%.
In the case of `COc1cc(CO)cc(Br)c1OCc1cccnc1`, the “lipid storage change, negative = inhibition” value is 17.8% (inactive) and the cell number change turned out to be -5.87%.
For `COc1cc(S(=O)(=O)NCc2ccccc2)ccc1F`, the “lipid storage change, negative = inhibition” value is -1.58% (inactive) and the cell number change was determined as 6.61%.
With `CCCn1c(-c2cccc([N+](=O)[O-])c2)nc2c1c(=O)[nH]c(=O)n2Cc1ccccc1`, the molecule was classed as inactive and the cell number change was 1.66%.
For the molecule `COc1ccc(NC(=O)CCNC(=O)c2ccc([N+](=O)[O-])cc2)cc1S(=O)(=O)N1CCOCC1`, the “lipid storage change, negative = inhibition” value was -6.84% (inactive) and the cell number change was -1.49%.
On to `Cn1c(C(=O)NCc2ccccc2)cc2oc3ccccc3c21`, for which the result was inactive and the cell number change is 12.4%.
Take `CCCC(=O)NC(=S)Nc1ccc(C(C)=O)cc1`: the “lipid storage change, negative = inhibition” value is -28.1% (inactive) and the cell number change is -4.91%.
Consider `Cc1ccc2nc(-c3ccccn3)cc(C(=O)NC3CCN(C)CC3)c2c1`, for which the Potency is 25.9 µM (active).
On to `COCCN1C(=O)N[C@H](c2cccc(C(F)(F)F)c2)C(C(=O)OC)=C1C`, for which the “lipid storage change, negative = inhibition” value is -4.45% (inactive) and the cell number change was determined as 3.4%.
On the same counts, the results for `CSc1ccccc1NC(=O)CN(c1cccc(C)c1)S(C)(=O)=O` are 11.7% (inactive) and -13.7%.
With `O=C(OCC(=O)N1CCOCC1)c1c(Cl)ccc(Cl)c1Cl`, the molecule was classed as inactive.
Regarding `CCOC(=O)COc1ccccc1C(=O)c1cnn(-c2ccccc2)c1`, the molecule was classed as inactive and the cell number change is 3.88%.
For `O=C(CSC1=NCCS1)N1CCCCCC1`, the Potency is 4.61 µM (active) and the cell number change was 0.498%.
As to `COc1ccc(C2CC(=O)N(CC(=O)NCC3CCCO3)c3ccccc3S2)cc1` (stereo not drawn), the “lipid storage change, negative = inhibition” value is 5.52% (inactive) and the cell number change was 0.213%.
Take `CCN(CC)c1ccc(/C=N/NC(=O)C(O)(c2ccccc2)c2ccccc2)o1`: the Potency is 20.6 µM (active) and the cell number change is -15.7%.
For the molecule `O=C(C1CCC1)N1CCN(c2ccc(C(F)(F)F)cc2[N+](=O)[O-])CC1`, the Potency was 0.58 µM (active) and the cell number change stood at 4.32%.
As for `O=C1Nc2ccc(Br)cc2C12NNc1ccccc1O2` (stereo not drawn), the Potency was 23.1 µM (active).
For the molecule `O=C(CN1CCN(c2ccccc2O)CC1)NC(c1ccccc1)c1ccccc1`, the “lipid storage change, negative = inhibition” value was 16.7% (inactive) and the cell number change was 6.07%.
On the same counts, the results for `CC(=O)N/C(=C\c1ccccc1)C(=O)OCC(=O)N(C)C1CCCCC1` are -1.67% (inactive) and 11.6%.
With `Clc1ccccc1C1CC(c2ccccc2)=Nc2ccccc2N1` (stereo not drawn), the outcome was inactive and the cell number change is -20.8%.
On the same counts, the results for `Cc1ccc(OCc2nc(C#N)c(N3CCCCC3)o2)cc1` are “inactive” and 15.9%.
For the molecule `CCOc1ccc2ccccc2c1C(=O)Nc1cc(=O)n(C)c(=O)n1C`, the outcome was inactive and the cell number change amounted to -14%.
Turning to `COc1cccc2cc(C(=O)NCc3ccccc3Br)c(=O)oc12`, the “lipid storage change, negative = inhibition” value was 9.42% (inactive) and the cell number change was 1.66%.
For `CC(=O)c1nn(-c2cccc(Br)c2)cc1C(=O)c1ccc2ccccc2c1`, the Potency is 5.17 µM (active) and the cell number change is -7.14%.
In the case of `Cc1cccc(CS(=O)(=O)c2ncc(Cl)c(C(=O)NCc3ccc4c(c3)OCO4)n2)c1`, the Potency is 6.51 µM (active).
In the case of `COc1ccc(Oc2cccc(Cl)c2CNC(=O)CCCC(=O)O)cc1`, the “lipid storage change, negative = inhibition” value is 19% (inactive) and the cell number change came out at -4.23%.
As to `COc1cccc(C(=O)Nc2nc3ccccc3[nH]2)c1`, the “lipid storage change, negative = inhibition” value was -0.695% (inactive) and the cell number change is 17.8%.
As to `Nc1cnc(Br)cc1Br`, the “lipid storage change, negative = inhibition” value is 0.0052% (inactive) and the cell number change worked out at -3.4%.
`O=C(Nc1ccc(F)cc1)N1CCN(c2nc3ccccc3s2)CC1`: the Potency is 4.11 µM (active).
In the case of `COc1ccc(CN(CC(=O)NCc2ccccc2)C(=O)c2csnn2)cc1`, the “lipid storage change, negative = inhibition” value was 12.1% (inactive) and the cell number change was 1.68%.
As for `Cc1cccc(NC(=O)C2CCN(S(=O)(=O)c3cccs3)CC2)n1`, the call was inactive.
On to `O=C1NC(=S)N/C1=C/c1ccc(Oc2ccc(C(F)(F)F)cc2[N+](=O)[O-])c(Cl)c1`, for which the result was inactive and the cell number change stood at -6.9%.
`COc1ccc(OC)c(NC(=O)NCCCCc2ccccc2)c1`: the Potency was 2.91 µM (active) and the cell number change was -13.4%.
For the molecule `CC(C)NC(=O)C(=O)Nc1cc2c3c(c1)CCC(=O)N3CCC2`, the Potency was 11.6 µM (active) and the cell number change is -25.7%.
On to `CCC(C)[C@H](NC(=O)NCc1ccccc1Cl)C(=O)OC` (stereo partly drawn), for which the “lipid storage change, negative = inhibition” value was 7% (inactive) and the cell number change was -19%.
Regarding `Cc1cc(C)c(OCC(=O)Nc2ccc(S(=O)(=O)N3CCCC3)cc2)c(C)c1`, the outcome was inactive.
Turning to `CCC(C)(C)n1nnnc1C(c1cccnc1)N1CCN(c2cccc(C(F)(F)F)c2)CC1` (stereo not drawn), the molecule was classed as inactive and the cell number change is -8.43%.
In the case of `CCCN(CCC)S(=O)(=O)c1cc(CN2C(=O)c3cccnc3C2=O)ccc1OC`, the “lipid storage change, negative = inhibition” value is 24.4% (inactive) and the cell number change was 9.22%.
On to `O=C(CNc1cccc(S(=O)(=O)N2CCCC2)c1)Nc1cccc(Br)c1`, for which the “lipid storage change, negative = inhibition” value was 12.9% (inactive) and the cell number change came to 14.3%.
On the same counts, the results for `C[C@@H](O)C1NC(=O)[C@H](CCCCN)NC(=O)c2cc([N+](=O)[O-])cc(I)c2OCC[C@@H](C(N)=O)NC1=O` (stereo partly drawn) are 6.3% (inactive) and -6.85%.
